The target in test [1] is T1, Ephrin type-B receptor 2 (Homo sapiens) (UniProt P29323).
T1 sequence (whole entry): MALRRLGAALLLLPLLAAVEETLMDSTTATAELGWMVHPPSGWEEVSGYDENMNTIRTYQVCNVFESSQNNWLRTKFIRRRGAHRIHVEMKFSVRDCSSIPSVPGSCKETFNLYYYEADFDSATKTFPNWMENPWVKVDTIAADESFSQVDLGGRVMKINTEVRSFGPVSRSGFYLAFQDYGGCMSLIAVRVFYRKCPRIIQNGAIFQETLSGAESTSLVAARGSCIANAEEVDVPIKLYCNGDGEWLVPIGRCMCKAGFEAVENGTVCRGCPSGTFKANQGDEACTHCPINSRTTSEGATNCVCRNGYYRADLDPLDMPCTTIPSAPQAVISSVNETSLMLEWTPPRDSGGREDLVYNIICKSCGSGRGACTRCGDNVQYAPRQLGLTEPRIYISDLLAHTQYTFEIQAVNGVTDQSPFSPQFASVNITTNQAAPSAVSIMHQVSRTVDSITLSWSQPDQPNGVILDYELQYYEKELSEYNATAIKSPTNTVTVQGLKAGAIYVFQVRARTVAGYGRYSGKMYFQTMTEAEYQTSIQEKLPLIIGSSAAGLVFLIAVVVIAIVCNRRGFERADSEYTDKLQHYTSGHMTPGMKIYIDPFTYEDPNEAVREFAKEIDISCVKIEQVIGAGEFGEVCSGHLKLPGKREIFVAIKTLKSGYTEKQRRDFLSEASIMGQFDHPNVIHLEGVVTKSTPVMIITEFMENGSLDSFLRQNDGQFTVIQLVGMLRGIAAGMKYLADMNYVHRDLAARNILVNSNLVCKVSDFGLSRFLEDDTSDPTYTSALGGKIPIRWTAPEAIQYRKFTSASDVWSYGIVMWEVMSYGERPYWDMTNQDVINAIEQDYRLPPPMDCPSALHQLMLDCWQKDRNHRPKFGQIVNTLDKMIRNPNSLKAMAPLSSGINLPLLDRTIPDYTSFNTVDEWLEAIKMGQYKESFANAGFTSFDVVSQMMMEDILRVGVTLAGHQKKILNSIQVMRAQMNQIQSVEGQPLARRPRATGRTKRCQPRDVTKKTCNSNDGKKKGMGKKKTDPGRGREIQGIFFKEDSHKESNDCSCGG
The settings on record: at 1 µM.

Test [2] deals with T2, Ephrin type-B receptor 3 (Homo sapiens) (UniProt P54753).
T2 sequence (whole entry): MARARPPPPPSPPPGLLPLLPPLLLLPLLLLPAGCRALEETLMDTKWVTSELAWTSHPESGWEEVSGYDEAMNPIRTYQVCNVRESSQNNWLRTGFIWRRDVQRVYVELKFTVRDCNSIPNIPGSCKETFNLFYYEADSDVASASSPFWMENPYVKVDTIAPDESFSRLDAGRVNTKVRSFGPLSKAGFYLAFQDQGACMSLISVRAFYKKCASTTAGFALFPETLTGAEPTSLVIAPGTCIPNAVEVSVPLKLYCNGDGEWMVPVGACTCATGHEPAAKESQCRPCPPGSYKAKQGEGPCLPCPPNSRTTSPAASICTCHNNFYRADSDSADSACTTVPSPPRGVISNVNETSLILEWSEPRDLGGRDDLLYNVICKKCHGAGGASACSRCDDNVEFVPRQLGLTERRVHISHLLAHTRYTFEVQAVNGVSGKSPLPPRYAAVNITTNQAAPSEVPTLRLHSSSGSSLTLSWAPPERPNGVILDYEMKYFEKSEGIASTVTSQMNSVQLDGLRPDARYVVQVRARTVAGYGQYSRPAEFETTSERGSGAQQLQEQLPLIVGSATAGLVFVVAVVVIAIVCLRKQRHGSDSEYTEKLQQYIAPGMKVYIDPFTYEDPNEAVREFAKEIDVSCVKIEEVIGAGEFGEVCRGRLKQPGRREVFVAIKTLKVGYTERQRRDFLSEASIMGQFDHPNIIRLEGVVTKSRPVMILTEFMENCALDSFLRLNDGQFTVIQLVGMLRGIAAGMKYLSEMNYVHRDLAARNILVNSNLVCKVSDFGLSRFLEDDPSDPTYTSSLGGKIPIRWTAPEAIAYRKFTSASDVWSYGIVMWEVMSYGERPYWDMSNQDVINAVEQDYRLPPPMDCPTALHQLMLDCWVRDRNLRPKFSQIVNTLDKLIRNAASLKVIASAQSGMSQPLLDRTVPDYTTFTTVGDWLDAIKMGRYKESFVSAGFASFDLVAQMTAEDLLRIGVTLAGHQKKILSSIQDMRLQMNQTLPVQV
The settings on record: at 0.1 µM.

In test [3] the target is T2, Ephrin type-B receptor 3 (Homo sapiens). The settings on record: at 1 µM.
For test [4], the target named is T3, Ephrin type-B receptor 4 (Homo sapiens) (UniProt P54760).
T3 sequence (whole entry): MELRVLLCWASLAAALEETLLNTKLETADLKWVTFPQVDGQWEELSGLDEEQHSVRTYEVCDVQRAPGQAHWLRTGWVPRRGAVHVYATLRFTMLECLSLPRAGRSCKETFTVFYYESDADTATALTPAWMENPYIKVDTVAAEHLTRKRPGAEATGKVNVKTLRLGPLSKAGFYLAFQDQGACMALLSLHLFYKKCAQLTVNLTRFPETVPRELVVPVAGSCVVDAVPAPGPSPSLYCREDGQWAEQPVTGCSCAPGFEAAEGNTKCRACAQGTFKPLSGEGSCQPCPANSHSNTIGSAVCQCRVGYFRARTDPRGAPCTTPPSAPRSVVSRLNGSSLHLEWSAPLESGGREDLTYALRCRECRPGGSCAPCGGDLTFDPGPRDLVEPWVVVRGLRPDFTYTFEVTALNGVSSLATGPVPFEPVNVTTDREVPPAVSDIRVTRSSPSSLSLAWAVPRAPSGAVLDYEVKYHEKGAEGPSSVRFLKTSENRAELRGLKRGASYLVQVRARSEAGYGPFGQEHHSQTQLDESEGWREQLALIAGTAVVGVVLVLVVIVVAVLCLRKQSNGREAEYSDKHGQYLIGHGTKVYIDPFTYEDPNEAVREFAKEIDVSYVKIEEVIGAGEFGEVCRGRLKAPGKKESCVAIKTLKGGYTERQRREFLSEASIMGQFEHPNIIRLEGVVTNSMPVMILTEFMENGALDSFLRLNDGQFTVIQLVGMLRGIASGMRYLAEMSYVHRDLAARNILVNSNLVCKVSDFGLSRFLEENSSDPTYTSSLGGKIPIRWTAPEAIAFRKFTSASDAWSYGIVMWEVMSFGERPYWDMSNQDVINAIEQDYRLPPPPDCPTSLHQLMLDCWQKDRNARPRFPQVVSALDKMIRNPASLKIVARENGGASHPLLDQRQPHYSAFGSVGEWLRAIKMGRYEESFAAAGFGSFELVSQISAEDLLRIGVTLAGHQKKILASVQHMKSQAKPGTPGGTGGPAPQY
The settings on record: at 0.1 µM.

For test [5], the target named is T3, Ephrin type-B receptor 4 (Homo sapiens). The settings on record: at 1 µM.
Test [6] addresses Receptor tyrosine-protein kinase erbB-2 (Homo sapiens) (UniProt P04626). The settings on record: at 0.1 µM.
Test [7] shares this target. The settings on record: at 1 µM.
The target of test [8] is Receptor tyrosine-protein kinase erbB-4 (Homo sapiens) (UniProt Q15303). The settings on record: at 0.1 µM.
Chain of Receptor tyrosine-protein kinase erbB-4 (Homo sapiens) (Q15303 whole entry): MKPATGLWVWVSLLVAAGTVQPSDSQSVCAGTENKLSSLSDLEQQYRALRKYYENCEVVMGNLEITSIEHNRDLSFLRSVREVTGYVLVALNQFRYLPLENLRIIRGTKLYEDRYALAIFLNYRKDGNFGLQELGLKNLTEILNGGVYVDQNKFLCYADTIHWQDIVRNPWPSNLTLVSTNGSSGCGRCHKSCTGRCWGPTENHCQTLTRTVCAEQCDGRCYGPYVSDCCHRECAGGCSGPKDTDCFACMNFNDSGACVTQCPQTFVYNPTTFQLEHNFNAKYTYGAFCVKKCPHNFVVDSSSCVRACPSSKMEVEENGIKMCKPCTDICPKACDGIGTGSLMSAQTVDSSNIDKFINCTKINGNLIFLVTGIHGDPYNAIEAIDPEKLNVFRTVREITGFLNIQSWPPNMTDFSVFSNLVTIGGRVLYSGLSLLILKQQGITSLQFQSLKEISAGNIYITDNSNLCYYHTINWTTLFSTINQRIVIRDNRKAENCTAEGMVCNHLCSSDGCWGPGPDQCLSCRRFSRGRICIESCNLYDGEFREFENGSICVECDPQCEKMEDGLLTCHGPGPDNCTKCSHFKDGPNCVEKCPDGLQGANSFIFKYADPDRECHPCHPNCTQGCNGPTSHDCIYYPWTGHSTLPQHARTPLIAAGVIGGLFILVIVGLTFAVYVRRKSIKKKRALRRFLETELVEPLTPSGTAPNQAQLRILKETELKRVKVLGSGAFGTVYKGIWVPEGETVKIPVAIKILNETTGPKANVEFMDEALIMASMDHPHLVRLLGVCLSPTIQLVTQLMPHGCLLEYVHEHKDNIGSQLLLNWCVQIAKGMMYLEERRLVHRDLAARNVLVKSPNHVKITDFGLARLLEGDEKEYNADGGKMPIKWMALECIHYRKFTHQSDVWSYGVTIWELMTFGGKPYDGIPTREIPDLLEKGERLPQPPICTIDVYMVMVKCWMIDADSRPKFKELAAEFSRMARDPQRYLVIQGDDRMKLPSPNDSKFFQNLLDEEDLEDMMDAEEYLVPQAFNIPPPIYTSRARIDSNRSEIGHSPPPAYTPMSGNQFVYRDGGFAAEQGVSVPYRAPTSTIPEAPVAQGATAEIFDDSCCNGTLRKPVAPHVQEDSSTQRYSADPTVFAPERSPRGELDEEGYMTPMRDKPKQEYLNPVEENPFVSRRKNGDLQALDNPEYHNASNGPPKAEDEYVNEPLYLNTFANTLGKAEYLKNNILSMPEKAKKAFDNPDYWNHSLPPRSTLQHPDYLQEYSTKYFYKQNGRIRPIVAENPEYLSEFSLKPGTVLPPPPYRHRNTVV
For test [9] the target is unchanged. The settings on record: at 1 µM.
The target in test [10] is Tyrosine-protein kinase Fer (Homo sapiens) (UniProt P16591). The settings on record: at 0.1 µM.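 Note: reported figures are averaged percent inhibition of FER.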
Chain of Tyrosine-protein kinase Fer (Homo sapiens) (P16591 whole entry, looked up): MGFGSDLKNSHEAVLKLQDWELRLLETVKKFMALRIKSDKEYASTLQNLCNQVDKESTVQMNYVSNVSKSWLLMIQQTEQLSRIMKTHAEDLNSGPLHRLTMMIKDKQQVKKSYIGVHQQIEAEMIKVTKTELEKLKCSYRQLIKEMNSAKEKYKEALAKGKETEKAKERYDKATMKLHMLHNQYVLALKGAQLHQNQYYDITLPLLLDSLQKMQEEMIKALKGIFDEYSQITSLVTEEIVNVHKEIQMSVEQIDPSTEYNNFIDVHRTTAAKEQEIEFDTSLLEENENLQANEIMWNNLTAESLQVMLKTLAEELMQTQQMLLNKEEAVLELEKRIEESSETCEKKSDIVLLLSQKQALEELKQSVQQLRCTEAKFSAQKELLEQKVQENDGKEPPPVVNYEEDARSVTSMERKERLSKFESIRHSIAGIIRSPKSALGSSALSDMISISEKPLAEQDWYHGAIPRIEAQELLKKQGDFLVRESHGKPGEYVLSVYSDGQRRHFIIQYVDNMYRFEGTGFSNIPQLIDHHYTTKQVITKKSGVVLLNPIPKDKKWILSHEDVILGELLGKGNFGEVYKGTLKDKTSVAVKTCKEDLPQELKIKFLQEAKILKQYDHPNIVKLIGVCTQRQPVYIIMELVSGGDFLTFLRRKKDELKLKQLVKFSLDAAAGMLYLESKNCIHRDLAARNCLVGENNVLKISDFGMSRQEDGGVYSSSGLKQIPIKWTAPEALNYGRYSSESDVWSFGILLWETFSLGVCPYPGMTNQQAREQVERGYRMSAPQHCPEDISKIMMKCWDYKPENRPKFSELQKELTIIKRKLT

Chain of Receptor tyrosine-protein kinase erbB-2 (Homo sapiens) (P04626 whole entry): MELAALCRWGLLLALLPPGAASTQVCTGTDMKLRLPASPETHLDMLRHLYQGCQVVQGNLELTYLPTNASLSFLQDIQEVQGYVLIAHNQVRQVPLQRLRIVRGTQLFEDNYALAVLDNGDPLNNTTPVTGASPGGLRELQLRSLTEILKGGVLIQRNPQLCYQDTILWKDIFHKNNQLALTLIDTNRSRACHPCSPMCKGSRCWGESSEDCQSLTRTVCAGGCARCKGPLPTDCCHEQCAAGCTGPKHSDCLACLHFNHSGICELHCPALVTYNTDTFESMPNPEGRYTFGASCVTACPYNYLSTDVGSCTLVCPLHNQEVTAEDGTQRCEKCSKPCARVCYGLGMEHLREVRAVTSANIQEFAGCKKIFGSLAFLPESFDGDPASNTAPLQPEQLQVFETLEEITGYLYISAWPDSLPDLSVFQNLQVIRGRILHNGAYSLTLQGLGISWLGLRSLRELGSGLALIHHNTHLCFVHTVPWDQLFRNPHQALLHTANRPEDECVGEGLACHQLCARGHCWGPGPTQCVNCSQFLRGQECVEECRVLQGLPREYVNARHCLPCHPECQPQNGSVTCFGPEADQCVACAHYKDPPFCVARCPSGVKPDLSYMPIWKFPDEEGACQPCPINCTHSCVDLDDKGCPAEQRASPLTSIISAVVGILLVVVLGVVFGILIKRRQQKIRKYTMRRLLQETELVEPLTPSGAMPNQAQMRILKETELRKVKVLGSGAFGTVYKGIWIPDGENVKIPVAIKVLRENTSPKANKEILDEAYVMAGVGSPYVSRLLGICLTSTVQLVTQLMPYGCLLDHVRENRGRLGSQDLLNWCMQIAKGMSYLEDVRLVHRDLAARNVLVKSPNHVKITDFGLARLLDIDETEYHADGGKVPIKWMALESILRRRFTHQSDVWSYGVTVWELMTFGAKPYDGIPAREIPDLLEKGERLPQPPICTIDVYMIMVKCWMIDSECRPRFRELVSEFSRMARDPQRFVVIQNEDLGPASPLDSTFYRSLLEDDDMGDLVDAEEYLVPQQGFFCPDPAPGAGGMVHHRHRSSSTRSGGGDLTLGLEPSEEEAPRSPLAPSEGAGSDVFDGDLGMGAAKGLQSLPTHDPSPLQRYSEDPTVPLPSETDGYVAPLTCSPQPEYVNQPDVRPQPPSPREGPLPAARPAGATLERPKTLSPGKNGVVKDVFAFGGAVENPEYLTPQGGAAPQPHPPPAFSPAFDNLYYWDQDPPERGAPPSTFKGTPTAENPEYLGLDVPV

Consider `Cc1nn(C)c2cc(N(C)c3ccnc(Nc4cccc(S(N)(=O)=O)c4)n3)ccc12`, for which the inhibition (as a rule, the change of the read-out against control, counted positive when it falls) in test [1] worked out at 37.8%; in [2], 5.14%; in test [3], 4.43%; in test [4], 7.86%; in [5] it was 39.6%; in test [6], 3.03%. In addition, the inhibition in test [7] was 10.1%; in [8] it was 11%; in [9], 29.3%; in test [10] it was 4.27%.

As to `Nc1nc(-c2ccccn2)c(-c2ccc3ncccc3n2)s1`, the inhibition in test [1] came to 3.51%; in [2], 2.99%; in test [3] it was 3.23%; in test [4], 2.74%; in test [5], 0.44%; in [6], 1.34%. The inhibition in test [7] is 4.11%; in test [8], 7.11%; in [9], 8.52%; in test [10] it was 0.93%.

Take `COc1cc2ncn(-c3cc(O[C@@H](C)c4ccccc4Cl)c(C(N)=O)s3)c2cc1OC`: the inhibition in test [1] amounted to 14.1%; in test [2], 3.27%; in test [3], 3.66%; in test [4], 1.67%; in test [5] it was 4.23%; in test [6], 0.23%. Further, the inhibition in test [7] worked out at 6.51%; in test [8], 6.3%; in test [9] it was 14.2%; in test [10], 6.4%.

Regarding `CCn1c(-c2nonc2N)nc2c(C#CC(C)(C)O)nc(CN3CCCC3)cc21`, the inhibition was -4.07% in test [1]; 2.42% in test [2]; -2.06% in test [3]; 1.15% in test [4]; 0.96% in [5]; -1.45% in [6]. Moreover, the inhibition in [7] is -6.25%; in [8], 3.95%; in [9], -0.29%; in test [10], -1.64%.

For the molecule `CCc1cccc(NC(=O)Nc2ccc(Oc3ccc4nc(NC(=O)OC)[nH]c4c3)cc2)c1`, the inhibition in test [1] came out at 63%; in test [2], 6.29%; in [3], 3.66%; in test [4], 15.7%; in [5], 27.5%; in test [6] it was 0.27%. The inhibition was 7% in test [7], 9.67% in test [8], 15.3% in test [9] and 3.85% in test [10].

For `CN(C)c1cc2c(Nc3ccc4nc(Cc5ccccc5)[nH]c4c3)ncnc2cn1`, the inhibition in [1] came out at 15.3%; in test [2] it was 4.07%; in test [3], 4.22%; in [4], 4.92%; in test [5], 3.25%; in test [6] it was 20%. Also, the inhibition in [7] was 67.7%; in [8], 101%; in test [9] it was 99.7%; in [10], 5.55%.

Regarding `COc1cc2c(cc1Nc1nc(N3CCc4ccccc43)c3cc[nH]c3n1)N(C(=O)CN(C)C)CC2`, the inhibition was determined as 9.31% in test [1]; 2.82% in [2]; 0.49% in [3]; 1% in test [4]; 0.73% in test [5]; 1.22% in test [6]. In addition, the inhibition is -0.36% in [7], 6.72% in test [8], 6.14% in test [9] and 66.2% in test [10].

As to `COc1cc2ncn(-c3cc(OCc4ccccc4Cl)c(C(N)=O)s3)c2cc1OC`, the inhibition is 7.08% in test [1]; 2.15% in test [2]; 1.6% in test [3]; 0.55% in test [4]; 3.38% in test [5]; -1% in test [6]. Moreover, the inhibition in test [7] was 2.47%; in test [8], -1.93%; in [9], 9.17%; in test [10], 2.47%.

Source of the values: ChEMBL document CHEMBL1961873, “Compounds: GSK PKIS; Assays: Nanosyn kinase panel” (2012).
